Test results published in PubChem BioAssay (Tox21).
“And” between values parts separate entries of the source, which are not always exact repeats. Identical values can stand only once. Results filed as inconclusive are left out. Some compounds were tested as several samples or in several runs, with calls that do not always agree. The source made the active and inactive calls. Unless noted, calls follow the shape of the dose curve; as a rule, active = well fitted curve in the direction sought with a large enough effect in the repeat runs; inconclusive = weak or mixed curves; inactive = no such curve, though single readings can be large; an effect the other way counts as inactive or inconclusive.

Legend:
[1] = biological target: Thyrotropin receptor (Homo sapiens) (UniProt P16473); assay: qHTS assay to identify small molecule antagonists of the thyroid stimulating hormone receptor (TSHR) signaling pathway (AID 1259385; calls by dose curve; also: nearly all actives have a fitted effect of over 20% in size)
Sequence of Thyrotropin receptor (Homo sapiens) (P16473 whole entry, looked up): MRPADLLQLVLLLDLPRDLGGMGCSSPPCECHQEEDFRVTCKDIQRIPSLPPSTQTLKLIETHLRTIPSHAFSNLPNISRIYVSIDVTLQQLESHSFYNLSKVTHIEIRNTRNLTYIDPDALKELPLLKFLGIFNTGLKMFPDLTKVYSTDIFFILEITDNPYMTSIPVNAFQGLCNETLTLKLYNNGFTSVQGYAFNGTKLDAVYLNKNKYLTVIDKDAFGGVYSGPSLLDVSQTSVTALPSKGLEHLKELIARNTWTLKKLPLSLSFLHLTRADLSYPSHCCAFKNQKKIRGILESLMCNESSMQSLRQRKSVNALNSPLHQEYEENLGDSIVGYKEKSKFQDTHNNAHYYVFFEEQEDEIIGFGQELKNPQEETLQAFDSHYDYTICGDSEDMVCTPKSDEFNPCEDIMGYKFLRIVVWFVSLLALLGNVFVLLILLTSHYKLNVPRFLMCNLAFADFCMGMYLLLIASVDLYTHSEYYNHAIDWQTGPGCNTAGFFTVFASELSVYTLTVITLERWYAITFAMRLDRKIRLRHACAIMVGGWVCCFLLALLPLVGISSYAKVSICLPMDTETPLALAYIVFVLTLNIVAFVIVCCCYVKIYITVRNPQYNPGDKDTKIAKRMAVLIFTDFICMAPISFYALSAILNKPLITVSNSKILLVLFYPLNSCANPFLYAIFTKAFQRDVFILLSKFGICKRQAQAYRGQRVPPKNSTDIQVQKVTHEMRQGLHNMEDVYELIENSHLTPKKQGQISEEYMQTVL
Procedure, shortened: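 Antagonist mode: compound-treated TSHR-expressing HEK293 cells were stimulated with 1.5 ng/mL TSH (final) in presence of Ro20-1724 for 30 min at RT. HTRF cAMP detection after 1 h; each compound tested at 15 concentrations, triplicate.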

[2] = qHTS assay to identify small molecule agonists of the estrogen receptor alpha (ER-alpha) signaling pathway in the presence of an antagonist - cell viability counter screen (AID 1259386);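 also: cells exposed to compounds for 22 h at 37 °C before the viability read; nearly all actives have a fitted effect of over 30% in size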; also: potency is read from the fitted curve at half-maximal effect
Procedure, shortened: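 VM7Luc4E2, stripped-serum pre-culture 5 d; 24hr plating; +ICI-182,780 10.0nM final; cpds 15 conc, 22hr, 37C/5% CO2; CellTiter-Fluor added at 21hr, fluorescence 1hr later.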

[3] = biological target: Progesterone receptor (Homo sapiens) (UniProt P06401); assay: qHTS assay to identify small molecule agonists of the progesterone receptor (PR) signaling pathway (AID 1346784; calls by dose curve; also: nearly all actives have a fitted effect of over 30% in size)
Sequence of Progesterone receptor (Homo sapiens) (P06401 whole entry, looked up): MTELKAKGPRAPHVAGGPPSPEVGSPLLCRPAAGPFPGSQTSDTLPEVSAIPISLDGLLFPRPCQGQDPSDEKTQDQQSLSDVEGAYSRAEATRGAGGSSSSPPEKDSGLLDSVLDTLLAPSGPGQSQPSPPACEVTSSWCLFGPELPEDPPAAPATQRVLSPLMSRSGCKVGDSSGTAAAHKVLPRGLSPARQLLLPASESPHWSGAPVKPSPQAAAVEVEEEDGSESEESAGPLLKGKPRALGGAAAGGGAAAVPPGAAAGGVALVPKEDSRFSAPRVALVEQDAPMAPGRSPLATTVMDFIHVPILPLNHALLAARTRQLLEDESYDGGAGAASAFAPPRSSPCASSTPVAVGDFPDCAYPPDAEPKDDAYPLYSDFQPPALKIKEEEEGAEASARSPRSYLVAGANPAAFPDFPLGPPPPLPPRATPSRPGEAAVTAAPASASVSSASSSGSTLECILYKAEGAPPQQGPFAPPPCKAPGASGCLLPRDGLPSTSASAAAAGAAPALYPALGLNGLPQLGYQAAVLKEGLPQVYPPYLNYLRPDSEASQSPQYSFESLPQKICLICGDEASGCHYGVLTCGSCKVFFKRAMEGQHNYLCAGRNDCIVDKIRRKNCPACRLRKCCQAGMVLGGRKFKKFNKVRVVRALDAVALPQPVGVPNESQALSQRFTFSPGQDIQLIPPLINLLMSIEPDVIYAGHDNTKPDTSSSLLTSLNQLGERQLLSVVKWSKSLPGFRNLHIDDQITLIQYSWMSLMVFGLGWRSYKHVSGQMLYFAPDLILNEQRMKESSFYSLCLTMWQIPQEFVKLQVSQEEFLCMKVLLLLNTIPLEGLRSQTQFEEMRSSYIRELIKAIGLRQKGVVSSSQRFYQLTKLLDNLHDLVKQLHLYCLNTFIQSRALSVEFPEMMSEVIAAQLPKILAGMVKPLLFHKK
Procedure, shortened: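 Reporter assay, GripTite PR-UAS-bla HEK 293T cells: 16 hr exposure to DMSO-dissolved compounds at 37C, 5% CO2, in steroid-depleted (2% charcoal-stripped FBS) medium; beta-lactamase measured by FRET fluorescence.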

[4] = qHTS assay to identify small molecule antagonists of the progesterone receptor (PR) signaling pathway - cell viability counter screen (AID 1346798); also: series mostly up to about 92 µM; nearly all actives have a fitted effect of over 50% in size
Procedure, shortened: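 In the same plates used for the beta-lactamase readout, cell viability of compound- and R5020-treated PR-UAS-bla HEK293T cells (16 hr, 37C) was assessed by CellTiter-Glo luminescence.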

[5] = qHTS assay to identify small molecule antagonists of the TGF-beta/Smad signaling pathway - cell viability counter screen (AID 1346824); also: nearly all actives have a fitted effect of over 50% in size
Procedure, shortened: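 Cytotoxicity counter-screen run in the same wells as the beta-lactamase Smad reporter read: CellTiter-Glo luminescence after 30 min at room temperature. HEK 293T SBE-bla cells had 5 hr compound exposure at 37 C with TGF-beta1 (0.25 ng/mL stock).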

[6] = qHTS assay to identify small molecule agonists of the TGF-beta/Smad signaling pathway - cell viability counter screen (AID 1346829); also: top concentration of the series differs between compounds; nearly all actives have a fitted effect of over 45% in size
Procedure, shortened: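 SBE-bla HEK 293T cells plated overnight, compound exposure 5 hr at 37 C. Viability read in the same wells by CellTiter-Glo luminescence after 30 min at room temperature, following the beta-lactamase read.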

[7] = qHTS assay to identify small molecule agonists of the TGF-beta/Smad signaling pathway (AID 1346859; active = well fitted activation curve with a large enough effect in the signal ratio in the repeat runs, not every such curve was filed as active; the % refers to the signal ratio; also: series mostly up to about 77 µM)
Procedure, shortened: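 Screening used HEK 293T SBE-bla cells at 4,000/well. Test agents: 5 hr, 37 C. Detection: FRET substrate, 2 hr RT, then excitation 405 nm with emissions at 460 and 530 nm.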

[8] = biological target: Thyrotropin-releasing hormone receptor (Homo sapiens) (UniProt P34981); assay: qHTS assay to identify small molecule antagonists of the thyrotropin-releasing hormone receptor (TRHR) signaling pathway (AID 1346877; active = well fitted inhibition curve with a large enough effect in the repeat runs, not every such curve was filed as active; also: series mostly up to about 51 µM)
Sequence of Thyrotropin-releasing hormone receptor (Homo sapiens) (P34981 whole entry, looked up): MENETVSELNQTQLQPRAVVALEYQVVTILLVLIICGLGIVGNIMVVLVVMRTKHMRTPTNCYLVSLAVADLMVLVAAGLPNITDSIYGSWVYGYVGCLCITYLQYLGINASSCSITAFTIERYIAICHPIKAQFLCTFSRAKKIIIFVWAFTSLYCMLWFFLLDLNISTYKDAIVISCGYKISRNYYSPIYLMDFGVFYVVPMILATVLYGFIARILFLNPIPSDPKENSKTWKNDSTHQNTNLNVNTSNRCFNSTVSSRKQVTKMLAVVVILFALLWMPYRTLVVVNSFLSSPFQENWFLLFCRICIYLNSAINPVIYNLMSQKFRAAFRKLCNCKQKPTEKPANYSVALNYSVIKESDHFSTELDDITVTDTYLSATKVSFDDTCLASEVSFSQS
Procedure, shortened: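 Intracellular calcium fluorescence, read kinetically every second over 3 min, reports TRH-evoked signalling in HEK293 cells carrying TRHR. Test compounds were added 5 min ahead of a 1 nM TRH challenge.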

[9] = biological target: Thyrotropin-releasing hormone receptor (Homo sapiens) (UniProt P34981); assay: qHTS assay to identify small molecule agonists of the thyrotropin-releasing hormone receptor (TRHR) signaling pathway (AID 1346891; calls by dose curve; also: series mostly up to about 58 µM)
Procedure, shortened: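 Readout was intracellular calcium fluorescence in TRHR-Hek293 cells. Cells were incubated 18 h, dye-loaded 2 h at 37 °C, and treated with compound in agonist mode.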

[10] = Human pregnane X receptor (PXR) small molecule agonists, qHTS cell viability counter screen (AID 1346977); also: nearly all actives have a fitted effect of over 50% in size; also: potency is read from the fitted curve at half-maximal effect
Procedure, shortened: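 In each well, the PXR reporter HepG2 line was checked for viability: CellTiter-Fluor reagent added 23hr post-dosing, fluorescence read after 1hr incubation at 37C.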

[11] = Caspase-3/7 induction in HepG2 cells by small molecules, qHTS assay (AID 1346978); also: nearly all actives have a fitted effect of over 15% in size
Procedure, shortened: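 Caspase-3/7 induction was measured by Caspase-Glo 3/7 luminescence (30 min, room temperature) after a 17 hr compound exposure of wild-type HepG2 cells seeded at 2,000 per well and pre-incubated 5 hr.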

[12] = Caspase-3/7 induction in CHO-K1 cells by small molecules, qHTS assay (AID 1346980); also: nearly all actives have a fitted effect of over 15% in size
Procedure, shortened: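 Luminescent Caspase-Glo 3/7 read (30min, room temperature) quantified apoptosis induction. Cells were wild-type CHO-K1, treated with compound for 17hr at 37 C and 5% CO2.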

[13] = Caspase-3/7 induction in HepG2 cells by small molecules, qHTS cell viability counter screen (AID 1346981); also: nearly all actives have a fitted effect of over 30% in size; also: potency is read from the fitted curve at half-maximal effect
Procedure, shortened: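 HepG2, WT, 2,000 cells/well; 5 hr pre-incubation 37 C/5% CO2; compound pin-transferred from DMSO; 16 hr exposure; CellTiter-Fluor, 1 hr; fluorescence read.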

[14] = biological target: Cytochrome P450 2D6 (Homo sapiens) (UniProt P10635); assay: Cytochrome P450 Family 2 Subfamily D Member 6 (CYP2D6) small molecule antagonists: luciferase reporter qHTS assay (AID 1671196); also: nearly all actives have a fitted effect of over 50% in size; also: potency is read from the fitted curve at half-maximal effect
Sequence of Cytochrome P450 2D6 (Homo sapiens) (P10635 whole entry, looked up): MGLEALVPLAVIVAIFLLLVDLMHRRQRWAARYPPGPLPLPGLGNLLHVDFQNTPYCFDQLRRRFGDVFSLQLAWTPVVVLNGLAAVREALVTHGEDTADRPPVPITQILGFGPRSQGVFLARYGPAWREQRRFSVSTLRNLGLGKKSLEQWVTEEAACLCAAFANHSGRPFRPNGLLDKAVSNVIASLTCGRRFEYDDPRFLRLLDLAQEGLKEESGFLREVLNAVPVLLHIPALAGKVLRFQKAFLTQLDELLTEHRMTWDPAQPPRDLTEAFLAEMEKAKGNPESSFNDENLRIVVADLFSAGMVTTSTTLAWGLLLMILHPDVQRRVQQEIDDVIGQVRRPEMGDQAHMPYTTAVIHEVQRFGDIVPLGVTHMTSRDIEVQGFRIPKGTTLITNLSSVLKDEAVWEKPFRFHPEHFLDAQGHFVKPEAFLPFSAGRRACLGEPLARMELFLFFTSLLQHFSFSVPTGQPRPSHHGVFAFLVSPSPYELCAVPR
Procedure, shortened: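 Read-out is luminescence from luciferin formed by CYP2D6 turnover of a proluciferin substrate, recorded as relative luminescence units. Reactions ran 1 h at room temperature after NADPH regeneration solution was added.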

[15] = biological target: Progesterone receptor (Homo sapiens) (UniProt P06401); assay: qHTS assay to identify small molecule antagonists of the progesterone receptor (PR) signaling pathway (AID 1346795; active = well fitted inhibition curve with a large enough effect in the signal ratio in the repeat runs, not every such curve was filed as active; the % refers to the signal ratio; also: potency is read from the fitted curve at half-maximal effect)
Procedure, shortened: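 Stimulus R5020 at 1 nM final; cells HEK293T PR-UAS-bla; medium with 2% charcoal-stripped FBS; compound exposure 16 hr at 37C, 5% CO2; detection by FRET beta-lactamase substrate, 2 hr, room temperature.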

[16] = qHTS assay to identify small molecule agonists of the progesterone receptor (PR) signaling pathway - cell viability counter screen (AID 1346799; calls by dose curve; also: nearly all actives have a fitted effect of over 45% in size; also: potency is read from the fitted curve at half-maximal effect)
Procedure, shortened: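 Multiplexed viability read: CellTiter-Glo luminescence, 30 min RT, following LiveBLAzer FRET measurement on PR-UAS-bla HEK293T cells exposed to compounds 16 hr.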

[17] = Caspase-3/7 induction in CHO-K1 cells by small molecules, qHTS cell viability counter screen (AID 1346979); also: nearly all actives have a fitted effect of over 35% in size; also: potency is read from the fitted curve at half-maximal effect
Procedure, shortened: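 Following a 5hr settling period, CHO-K1 cells at 1,500 per well received DMSO-dissolved compounds. Cell viability was quantified 16hr later by CellTiter-Fluor fluorescence, measured after 1hr with reagent at 37C.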

[18] = biological target: Nuclear receptor subfamily 1 group I member 2 (Homo sapiens) (UniProt O75469); assay: Human pregnane X receptor (PXR) small molecule agonists, qHTS assay (AID 1346982); also: nearly all actives have a fitted effect of over 35% in size; also: potency is read from the fitted curve at half-maximal effect
Sequence of Nuclear receptor subfamily 1 group I member 2 (Homo sapiens) (O75469 whole entry, looked up): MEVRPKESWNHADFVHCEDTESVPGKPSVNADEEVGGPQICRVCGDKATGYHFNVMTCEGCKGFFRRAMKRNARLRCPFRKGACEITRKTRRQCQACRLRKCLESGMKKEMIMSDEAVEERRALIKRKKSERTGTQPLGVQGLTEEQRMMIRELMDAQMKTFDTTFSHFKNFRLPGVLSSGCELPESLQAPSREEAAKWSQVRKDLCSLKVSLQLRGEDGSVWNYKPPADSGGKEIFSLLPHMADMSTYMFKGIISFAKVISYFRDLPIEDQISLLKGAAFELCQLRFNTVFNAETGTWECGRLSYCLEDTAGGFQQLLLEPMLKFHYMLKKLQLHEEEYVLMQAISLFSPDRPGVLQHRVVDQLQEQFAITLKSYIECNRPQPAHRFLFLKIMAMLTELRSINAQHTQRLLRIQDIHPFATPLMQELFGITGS
Procedure, shortened: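 Luciferase signal from ONE-Glo (30 min, room temperature) measured activation of hPXR-driven CYP3A4 reporter expression in PXR-Luc HepG2 cells treated with compounds for 24 hr at 37 C.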

[19] = biological target: Nuclear receptor subfamily 1 group I member 2 (Rattus norvegicus) (UniProt Q9R1A7); assay: Rat pregnane X receptor (rPXR) activation by small molecules, qHTS assay (AID 1346983); details: rPXR luciferase reporter cells, One-Glo luminescence, 24 h; max activation: stronger effect = higher value; also: nearly all actives have a fitted effect of over 20% in size; also: potency is read from the fitted curve at half-maximal effect
Sequence of Nuclear receptor subfamily 1 group I member 2 (Rattus norvegicus) (Q9R1A7 whole entry, looked up): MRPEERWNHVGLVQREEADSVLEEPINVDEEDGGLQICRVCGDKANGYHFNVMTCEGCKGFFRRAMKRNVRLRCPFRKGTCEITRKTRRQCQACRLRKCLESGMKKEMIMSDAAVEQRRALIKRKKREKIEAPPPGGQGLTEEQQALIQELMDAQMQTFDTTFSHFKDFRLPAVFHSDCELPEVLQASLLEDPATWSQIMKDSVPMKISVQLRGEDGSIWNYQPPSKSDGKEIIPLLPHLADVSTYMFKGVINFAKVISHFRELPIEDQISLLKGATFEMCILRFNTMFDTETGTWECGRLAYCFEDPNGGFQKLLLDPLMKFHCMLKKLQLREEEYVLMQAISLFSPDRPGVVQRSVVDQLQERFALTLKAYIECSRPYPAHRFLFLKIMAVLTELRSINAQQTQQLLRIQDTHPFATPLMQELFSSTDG
Procedure, shortened: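 Luminescent readout (One-Glo luciferase, 30 min room temperature) followed 24 hr compound treatment at 37 C of rPXR cells plated 2,000 per well and preincubated 5hr; qHTS format with compounds delivered in DMSO.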

[20] = biological target: Nuclear receptor subfamily 1 group I member 2 (Homo sapiens) (UniProt O75469); assay: CYP3A4 induction through human pregnane X receptor (PXR) by small molecules, qHTS assay (AID 1346984); also: nearly all actives have a fitted effect of over 40% in size
Procedure, shortened: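 Luminescence readout: luciferase signal after One-Glo (30 min, room temperature), following 3 h at 37C with 3uM final Luciferin-IPA P450 substrate. Cells were DPX-2 (HepG2, PXR/CYP3A4-luc co-transfected) dosed for 24 h.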
% is scaled to controls: 0 for no effect and ±100 for the full control effect.

CCC1CCC(CCC(=O)O)C1 (stereo not drawn)
inactive: Potency [1] | Potency [2] | Potency [3] | Potency [4] | outcome [5] | Potency [6] | Potency [7] | outcome [8] | outcome [9] | Potency [10] | Potency [11] | outcome [12] | Potency [13] | Potency [14]

O=C(Nc1ccc(C(=O)O)c(O)c1)c1ccccc1
active: Potency [14] 15.5 µM
inactive: Potency [1] | Potency [3] | Potency [15] | Potency [4] | Potency [16] | outcome [5] | Potency [6] | Potency [7] | outcome [8] | outcome [9] | Potency [10] | Potency [11] | Potency [17] | outcome [12] | Potency [13] | Potency [18] | max activation [19] -2.23% | Potency [20]

Nc1nc2ccc(OC(F)(F)F)cc2s1
active: Potency [18] 13.3 µM
inactive: Potency [1] | Potency [2] | Potency [3] | Potency [4] | Potency [16] | outcome [5] | Potency [6] | Potency [7] | Potency [11] | outcome [12] | Potency [13]

CCN(CC)C(=O)/C(C#N)=C/c1cc(O)c(O)c([N+](=O)[O-])c1
inactive: Potency [1] | Potency [15] | outcome [5] | Potency [6] | outcome [8] | outcome [9] | Potency [11] | outcome [12] | max activation [19] -6.1% | Potency [20] | Potency [14]
active: Potency [2] 26.6 µM | Potency [17] 26.6 µM | Potency [13] 29.8 µM

CCN(CC)CCNC(=O)c1cc(Cl)c(N)cc1OC
active: Potency [14] 7.76 µM
inactive: Potency [1] | Potency [3] | Potency [15] | Potency [4] | Potency [16] | outcome [5] | Potency [6] | Potency [7] | outcome [8] | outcome [9] | Potency [10] | Potency [11] | Potency [17] | outcome [12] | Potency [13] | Potency [18]

Cc1cc([N+](=O)[O-])ccc1N
active: Potency [2] 47.9 µM | Potency [17] 53.8 µM | Potency [13] 33.9 µM | Potency [14] 31.3 µM
inactive: Potency [1] | Potency [3] | Potency [16] | outcome [5] | Potency [6] | Potency [7] | outcome [12]

O=C(NS(=O)(=O)/C=C/c1ccccc1)c1ccc(F)cc1Cl
active: Potency [18] 19.3 µM
inactive: Potency [1] | Potency [2] | Potency [3] | Potency [4] | outcome [5] | Potency [6] | Potency [7] | outcome [8] | outcome [9] | Potency [10] | Potency [11] | Potency [17] | outcome [12] | Potency [13] | Potency [14]

CC(=O)C(C)=O
inactive: Potency [1] | Potency [2] | Potency [3] | Potency [16] | outcome [5] | Potency [6] | Potency [7] | Potency [10] | Potency [11] | Potency [17] | outcome [12] | Potency [13] | Potency [18] | Potency [14]

O=C(O)CCC(=O)c1ccc(-c2ccccc2)cc1
inactive: Potency [1] | Potency [2] | Potency [3] | Potency [16] | outcome [5] | Potency [6] | Potency [10] | Potency [11] | Potency [17] | outcome [12] | Potency [13] | Potency [18] | max activation [19] 11.9% | Potency [20] | Potency [14]

Cc1ccc(Cl)cc1N
inactive: Potency [1] | Potency [2] | Potency [3] | Potency [4] | Potency [16] | outcome [5] | Potency [6] | Potency [7] | Potency [10] | Potency [11] | Potency [13]
active: Potency [18] 55.5 µM

COc1cc(OC)c2ccc(=O)oc2c1
inactive: Potency [1] | Potency [2] | Potency [3] | Potency [16] | outcome [5] | Potency [6] | Potency [7] | Potency [10] | Potency [11] | outcome [12] | Potency [13] | Potency [18]

O=[N+]([O-])c1ccc2ncccc2c1
active: Potency [14] 31.8 µM
inactive: Potency [1] | Potency [3] | Potency [15] | Potency [4] | Potency [16] | outcome [5] | Potency [6] | Potency [7] | outcome [8] | outcome [9] | Potency [10] | Potency [11] | Potency [17] | outcome [12] | Potency [13]

COC(=O)C1=C(C)NC(C)=C(C(=O)OC(C)(C)CN(C)CCC(c2ccccc2)c2ccccc2)C1c1cccc([N+](=O)[O-])c1 (stereo not drawn)
active: Potency [15] 6.68 µM | Potency [17] 16.8 µM | Potency [19] 3.98 µM | Potency [14] 4.36 µM
inactive: Potency [1] | Potency [2] | outcome [5] | Potency [7] | outcome [8] | outcome [9] | Potency [11] | outcome [12]

CNS(=O)(=O)c1cc(C(=O)N2CCC(CCN3C4CCC3CC(n3c(C)nc5ccccc53)C4)(c3cccc(F)c3)CC2)c(Cl)cc1F (stereo not drawn)
inactive: Potency [1] | Potency [2] | Potency [3] | outcome [5] | Potency [6] | outcome [12] | Potency [18]
active: Potency [16] 5.45 µM | Potency [17] 17.2 µM | Potency [13] 13.7 µM | Potency [14] 25.2 µM

O=C(/C=C/c1ccc([N+](=O)[O-])cc1)c1ccccc1
inactive: Potency [1] | Potency [2] | Potency [3] | Potency [4] | Potency [16] | outcome [5] | outcome [12]
active: Potency [10] 61.3 µM | Potency [18] 24.4 µM

COc1ccc2nc(S(=O)Cc3ncc(C)c(OC)c3C)[nH]c2c1 (stereo not drawn)
inactive: Potency [1] | Potency [3] | outcome [5] | Potency [6] | Potency [7] | outcome [8] | outcome [9] | Potency [11] | outcome [12] | Potency [13]
active: Potency [17] 67.8 µM | Potency [18] 53.8 µM and 26.6 µM | Potency [14] 5.57 µM and 17.4 µM
48 µM (active) and inactive: Potency [2]
